# Inconclusive results are not listed. Activity calls are given as the source filed them. Calls come from the whole dose curve; as a rule, active = well fitted inhibition curve with a large enough effect; inconclusive = small, poorly fitted or top-dose-only effect; inactive = no such curve, though single readings can be large or run the other way.
# Assay: qHTS to identify inhibitors of the type 1 interferon - major histocompatibility complex class I in skeletal muscle: primary screen against the NCATS Mechanism Interrogation Plate v5.0 (MIPE) Libary (AID 1347411); note: nearly all actives have a fitted effect of over 65% in size;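 for activity change, negative = inhibition: plate controls were vehicle for no effect and reference inhibitor for full effect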
# Details: iHSKM cells + IFN-b, HiBiT-tagged MHC-I luminescence, 24 h; series mostly up to 45.8 µM; activity change, negative = inhibition: at the top concentration
# Summary of the method: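 IFN-beta-driven (4 ng/ml) HLA-B-HiBit expression in CRISPR-tagged C25cl48 myoblasts; compounds 11-pt, 1:3, max 46 uM, 24 hr exposure; lytic NanoLuc complementation luminescence.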
# Potency is the fitted concentration of half-maximal effect.
Compound,"activity change, negative = inhibition",Potency
Fc1ccc(-c2nc(-c3ccccc3F)[nH]c2-c2ccncc2)cc1,-25% (inactive),–
COc1ccc(CNc2nc(N(CCO)CCO)nc3c2ncn3C(C)C)cc1,–,4.66 µM (active)
Fc1ccc2[nH]ccc2c1-c1nc(N2CCOCC2)c2sc(CN3CCN(CC4CC4)CC3)cc2n1,–,33 µM (active)
Cc1[nH]c(/C=C2\C(=O)Nc3ccc(S(=O)(=O)N(C)c4cccc(Cl)c4)cc32)c(C)c1C(=O)N1CCN(C)CC1,–,16.5 µM (active)
COc1c(C)cc(NC(=O)c2nn(Cc3ccc(F)cc3)c3c2CN(C(=O)c2ccc[nH]2)C[C@]3(C)C(N)=O)cc1C,-14.7% [at 8.44 µM] (inactive),–
CC#C[C@@H](CC(=O)O)c1ccc(OCc2cccc(-c3ccc(C(F)(F)F)cc3)c2)cc1,-18.3% (inactive),–
Cn1ncnc1[C@H]1c2n[nH]c(=O)c3cc(F)cc(c23)N[C@@H]1c1ccc(F)cc1,-25.5% (inactive),–
O=c1[nH]c([C@@H]2CCCN2)nc2c1oc1ccc(Cl)cc12,9.71% (inactive),–
FC(F)(F)c1ccc(CNc2ccc(Cc3c[nH]c4ncc(Cl)cc34)cn2)cn1,-29.3% (inactive),–
COc1ccc(-n2c(SCCCN3C(=O)c4cccc5cccc(c45)C3=O)nnc2-c2ccncc2)cc1,-26.7% (inactive),–
NC(=O)c1cnc(N[C@@H]2CCCC[C@@H]2N)nc1Nc1cccc(-n2nccn2)c1,–,13.1 µM (active)
C[C@H](CN(C)C)Oc1nc(Nc2cc3cccc(Cl)c3cn2)cnc1C#N,-24% (inactive),–
Cn1cc(-c2ccc(F)c(C(F)(F)F)c2)nc1C1CCN(c2ncnc3[nH]ncc23)CC1,-29.1% (inactive),–
Cc1nc(NC(=O)N2CCCC2C(N)=O)sc1-c1ccnc(C(C)(C)C(F)(F)F)c1 (centres undefined),–,4.66 µM (active)
CCNC(=O)C#Cc1ccc2c(C(=Nc3ccc(CN(C)C)cc3)c3ccccc3)c(O)[nH]c2c1,–,4.04 µM (active)
COc1ccc(-c2cnc3c(-c4cccc5ncccc45)cnn3c2)cc1,-14.3% (inactive),–
O=C(c1c(F)ccc(NS(=O)(=O)N2CC[C@@H](F)C2)c1F)c1c[nH]c2ncc(-c3cnc(C4CC4)nc3)cc12,-28% (inactive),–
O=C1NC(=O)C(c2cnc3ccccn23)=C1c1cn2c3c(cc(F)cc13)CN(C(=O)N1CCCCC1)CC2,–,18.6 µM (active)
O=C(NCCCNc1nc(Nc2cccc(CN3CCOCC3)c2)ncc1C1CC1)C1CCC1,-27.1% (inactive),–
COc1ccc(-c2c(C)nn3c(NCCN4CCOCC4)cc(C)nc23)cc1OC,-22.4% (inactive),–
C=CC(=O)Nc1ccc2ncnc(Nc3cccc(Br)c3)c2c1,–,11.7 µM (active)
CC(C)NC(=O)COc1cccc(-c2nc(Nc3ccc4[nH]ncc4c3)c3ccccc3n2)c1,-28.2% (inactive),–
O=C(O)C1=CO[C@@H](O[C@@H]2O[C@H](CO)[C@@H](O)[C@H](O)[C@H]2O)[C@@H]2C(CO)=CC[C@H]12,1.95% (inactive),–
O=C(NC[C@H](O)CN1CCc2ccccc2C1)c1ccnc(NC2CCC2)c1,14% (inactive),–
C=CCNC1=C2C[C@@H](C)C[C@H](OC)[C@H](O)[C@@H](C)/C=C(\C)[C@H](OC(N)=O)[C@@H](OC)/C=C\C=C(/C)C(=O)NC(=CC1=O)C2=O,–,0.829 µM (active)
CCCCNc1ncc(-c2ccc(CN3CCOCC3)cn2)c(NC2CCC(O)CC2)n1 (centres undefined),-28.6% [at 15.5 µM] (inactive),–
COC(=O)N1CC2(CC2)C[C@H](C(=O)NO)[C@H]1C(=O)N1CCN(c2ccccc2)CC1,8.38% (inactive),–
CC(/C=C/C(=O)NO)=C\[C@@H](C)C(=O)c1ccc(N(C)C)cc1,–,2.08 µM (active)
CN1CC[C@@H](c2c(O)cc(O)c3c(=O)cc(-c4ccc(C(F)(F)F)cc4Cl)oc23)[C@@H]1CO,–,13.1 µM (active)
